# Measured values reported in article PMC7862700, “An all-to-all approach to the identification of sequence-specific readers for epigenetic DNA modifications on cytosine”.
# Tests used:
# Assay in all cases: DAPPL (digital affinity profiling via proximity ligation, sequencing); 10 mM Tris-HCl pH 7.5, 50 mM NaCl, 1 mM DTT, 4% glycerol, room temperature, 30 min; GST-TFs on glutathione beads, 16-mer random dsDNA library, 0.1% formaldehyde crosslink after washing; high values mean tight binding
# FEV = biological target: T1, FEV (Homo sapiens, UniProt Q99581 1-238); conditions: protein: recombinant; tags: N-terminal GST; dsDNA, one strand shown
# T1 sequence: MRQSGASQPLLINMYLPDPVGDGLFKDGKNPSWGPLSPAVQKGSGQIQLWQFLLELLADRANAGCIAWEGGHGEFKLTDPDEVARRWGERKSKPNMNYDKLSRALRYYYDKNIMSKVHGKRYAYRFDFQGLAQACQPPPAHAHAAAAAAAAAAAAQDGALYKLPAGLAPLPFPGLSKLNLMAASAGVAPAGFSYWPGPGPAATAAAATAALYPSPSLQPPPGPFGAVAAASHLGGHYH
# How it was run: (§1)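 Beads coated with glutathione captured GST-fused human transcription factors that had been expressed in yeast, and the factors were then given DNA barcodes and pooled with a tag-only sample. The pools were incubated with 200 nmole of a random double-stranded 16-mer DNA library in Tris/NaCl/DTT/glycerol buffer for 30 min at room temperature, washed, crosslinked with 0.1% formaldehyde and proximity-ligated with BsaI/T4 ligase at 37 °C for 1 h. PCR amplification and Illumina NextSeq500 sequencing came last. Binding signal is each hexamer's read frequency for a factor divided by its frequency for the tag-only sample.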
# ETV5 = ETV5 (Homo sapiens, UniProt P41161 1-510); conditions: protein: recombinant; tags: N-terminal GST; dsDNA, one strand shown
# How it was run: as §1
# HSF1 = HSF1 (Homo sapiens, UniProt Q00613 1-529); conditions: protein: recombinant; tags: N-terminal GST; chain copies: 3; dsDNA, one strand shown
# How it was run: as §1
# SPIC = biological target: T2, SPIC (Homo sapiens, UniProt Q8N5J4 1-248); conditions: protein: recombinant; tags: N-terminal GST; dsDNA, one strand shown
# T2 sequence: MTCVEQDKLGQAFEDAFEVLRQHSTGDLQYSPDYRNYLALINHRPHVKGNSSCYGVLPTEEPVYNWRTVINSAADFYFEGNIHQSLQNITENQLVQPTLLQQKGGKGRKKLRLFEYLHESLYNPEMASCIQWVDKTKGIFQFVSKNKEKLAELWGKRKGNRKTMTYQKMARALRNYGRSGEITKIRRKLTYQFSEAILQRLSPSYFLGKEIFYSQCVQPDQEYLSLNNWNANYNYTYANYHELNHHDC
# How it was run: as §1
# ELF4 = ELF4 (Homo sapiens, UniProt Q99607 1-663); conditions: protein: recombinant; tags: N-terminal GST; dsDNA, one strand shown
# How it was run: as §1
# ELK4 = biological target: T3, ELK4 (Homo sapiens, UniProt P28324-2 1-405); conditions: protein: recombinant; tags: N-terminal GST; dsDNA, one strand shown
# T3 sequence: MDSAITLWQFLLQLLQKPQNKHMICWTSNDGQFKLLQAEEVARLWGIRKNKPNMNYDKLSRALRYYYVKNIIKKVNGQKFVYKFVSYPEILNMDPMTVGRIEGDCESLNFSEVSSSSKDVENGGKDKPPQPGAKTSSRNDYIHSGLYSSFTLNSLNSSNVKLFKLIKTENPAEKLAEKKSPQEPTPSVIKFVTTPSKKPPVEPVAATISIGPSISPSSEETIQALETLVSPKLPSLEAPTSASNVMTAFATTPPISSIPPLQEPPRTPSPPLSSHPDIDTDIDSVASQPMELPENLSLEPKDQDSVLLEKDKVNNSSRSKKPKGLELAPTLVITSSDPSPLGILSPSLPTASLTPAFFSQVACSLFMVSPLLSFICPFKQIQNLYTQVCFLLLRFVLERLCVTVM
# How it was run: as §1
# ETV2 = biological target: T4, ETV2 (Homo sapiens, UniProt O00321 1-342); conditions: protein: recombinant; tags: N-terminal GST; dsDNA, one strand shown
# T4 sequence: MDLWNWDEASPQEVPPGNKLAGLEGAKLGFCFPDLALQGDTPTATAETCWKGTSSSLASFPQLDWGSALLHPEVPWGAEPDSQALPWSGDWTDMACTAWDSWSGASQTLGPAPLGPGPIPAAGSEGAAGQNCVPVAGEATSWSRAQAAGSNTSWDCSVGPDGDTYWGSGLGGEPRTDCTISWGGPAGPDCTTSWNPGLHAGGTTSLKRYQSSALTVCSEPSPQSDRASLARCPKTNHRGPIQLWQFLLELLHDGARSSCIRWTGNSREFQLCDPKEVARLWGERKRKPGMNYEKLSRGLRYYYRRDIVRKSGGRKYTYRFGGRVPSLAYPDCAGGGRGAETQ
# How it was run: as §1
# ELF3 = biological target: T5, ELF3 (Homo sapiens, UniProt P78545 1-371); conditions: protein: recombinant; tags: N-terminal GST; dsDNA, one strand shown
# T5 sequence: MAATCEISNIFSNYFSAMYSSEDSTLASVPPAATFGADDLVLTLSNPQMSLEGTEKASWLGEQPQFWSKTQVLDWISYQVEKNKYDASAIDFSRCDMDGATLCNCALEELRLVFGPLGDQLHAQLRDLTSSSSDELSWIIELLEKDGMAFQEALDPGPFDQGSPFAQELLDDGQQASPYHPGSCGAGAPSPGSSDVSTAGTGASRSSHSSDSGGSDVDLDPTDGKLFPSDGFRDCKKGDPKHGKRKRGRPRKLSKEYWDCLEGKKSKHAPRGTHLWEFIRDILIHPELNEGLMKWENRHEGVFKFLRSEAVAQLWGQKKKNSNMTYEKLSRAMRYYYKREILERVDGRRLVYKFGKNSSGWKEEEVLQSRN
# How it was run: as §1
# CRX = CRX (Homo sapiens, UniProt O43186 1-299); conditions: protein: recombinant; tags: N-terminal GST; dsDNA, one strand shown
# How it was run: as §1
# ETV1 = ETV1 (Homo sapiens, UniProt P50549 1-477); conditions: protein: recombinant; tags: N-terminal GST; dsDNA, one strand shown
# How it was run: as §1
# ERF = biological target: T6, ERF (Homo sapiens, UniProt P50548 1-548); conditions: protein: recombinant; tags: N-terminal GST; dsDNA, one strand shown
# T6 sequence: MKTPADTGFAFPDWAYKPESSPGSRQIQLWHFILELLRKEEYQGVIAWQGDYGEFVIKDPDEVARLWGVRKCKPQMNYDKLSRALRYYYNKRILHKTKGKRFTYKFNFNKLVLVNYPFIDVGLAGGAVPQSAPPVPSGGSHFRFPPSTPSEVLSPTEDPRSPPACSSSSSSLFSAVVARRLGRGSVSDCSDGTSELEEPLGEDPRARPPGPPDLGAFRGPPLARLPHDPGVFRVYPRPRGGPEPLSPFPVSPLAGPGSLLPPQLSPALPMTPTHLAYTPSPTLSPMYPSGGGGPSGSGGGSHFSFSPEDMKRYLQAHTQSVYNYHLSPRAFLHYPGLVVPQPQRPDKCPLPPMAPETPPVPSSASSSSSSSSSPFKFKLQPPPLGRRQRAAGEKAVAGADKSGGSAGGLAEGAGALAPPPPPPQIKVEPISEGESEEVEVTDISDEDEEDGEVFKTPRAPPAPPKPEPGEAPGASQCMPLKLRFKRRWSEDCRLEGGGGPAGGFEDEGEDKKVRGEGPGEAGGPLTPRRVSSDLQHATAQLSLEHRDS
# How it was run: as §1
# ETV3L = biological target: T7, ETV3L (Homo sapiens, UniProt Q6ZN32 1-361); conditions: protein: recombinant; tags: N-terminal GST; dsDNA, one strand shown
# T7 sequence: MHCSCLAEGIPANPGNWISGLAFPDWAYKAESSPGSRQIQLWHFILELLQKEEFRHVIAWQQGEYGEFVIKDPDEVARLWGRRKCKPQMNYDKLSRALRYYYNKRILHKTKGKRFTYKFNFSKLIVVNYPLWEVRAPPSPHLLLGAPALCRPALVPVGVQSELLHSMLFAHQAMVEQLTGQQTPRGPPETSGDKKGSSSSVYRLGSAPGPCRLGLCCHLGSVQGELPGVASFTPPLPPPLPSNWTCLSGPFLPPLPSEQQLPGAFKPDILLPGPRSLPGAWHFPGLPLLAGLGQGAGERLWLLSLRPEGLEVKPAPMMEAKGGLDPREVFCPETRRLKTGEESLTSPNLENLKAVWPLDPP
# How it was run: as §1
# ETS2 = biological target: T8, ETS2 (Homo sapiens, UniProt P15036 1-469); conditions: protein: recombinant; tags: N-terminal GST; dsDNA, one strand shown
# T8 sequence: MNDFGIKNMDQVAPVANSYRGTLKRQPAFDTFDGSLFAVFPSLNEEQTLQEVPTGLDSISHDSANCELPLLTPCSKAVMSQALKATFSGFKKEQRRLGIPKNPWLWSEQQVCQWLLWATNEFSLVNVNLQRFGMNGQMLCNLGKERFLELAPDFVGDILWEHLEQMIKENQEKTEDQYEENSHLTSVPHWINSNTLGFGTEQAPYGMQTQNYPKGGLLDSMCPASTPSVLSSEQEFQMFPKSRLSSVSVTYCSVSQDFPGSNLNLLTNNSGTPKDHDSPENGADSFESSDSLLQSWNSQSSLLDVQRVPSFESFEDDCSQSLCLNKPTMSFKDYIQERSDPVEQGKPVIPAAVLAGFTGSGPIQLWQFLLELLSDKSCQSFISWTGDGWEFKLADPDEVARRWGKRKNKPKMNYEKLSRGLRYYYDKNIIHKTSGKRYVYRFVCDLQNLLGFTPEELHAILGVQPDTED
# How it was run: as §1
# SPDEF = biological target: T9, SPDEF (Homo sapiens, UniProt O95238 1-335); conditions: protein: recombinant; tags: N-terminal GST; dsDNA, one strand shown
# T9 sequence: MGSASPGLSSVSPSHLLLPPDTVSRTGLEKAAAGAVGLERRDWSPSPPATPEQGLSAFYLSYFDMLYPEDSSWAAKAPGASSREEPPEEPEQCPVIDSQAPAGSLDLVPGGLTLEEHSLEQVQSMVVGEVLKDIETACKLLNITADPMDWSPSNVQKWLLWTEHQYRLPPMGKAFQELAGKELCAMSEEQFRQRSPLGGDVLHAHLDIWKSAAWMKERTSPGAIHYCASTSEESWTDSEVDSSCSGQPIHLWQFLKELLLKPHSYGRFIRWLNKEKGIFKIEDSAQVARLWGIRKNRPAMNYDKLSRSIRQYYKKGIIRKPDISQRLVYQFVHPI
# How it was run: as §1
# ETV7 = biological target: T10, ETV7 (Homo sapiens, UniProt Q9Y603 1-341); conditions: protein: recombinant; tags: N-terminal GST; dsDNA, one strand shown
# T10 sequence: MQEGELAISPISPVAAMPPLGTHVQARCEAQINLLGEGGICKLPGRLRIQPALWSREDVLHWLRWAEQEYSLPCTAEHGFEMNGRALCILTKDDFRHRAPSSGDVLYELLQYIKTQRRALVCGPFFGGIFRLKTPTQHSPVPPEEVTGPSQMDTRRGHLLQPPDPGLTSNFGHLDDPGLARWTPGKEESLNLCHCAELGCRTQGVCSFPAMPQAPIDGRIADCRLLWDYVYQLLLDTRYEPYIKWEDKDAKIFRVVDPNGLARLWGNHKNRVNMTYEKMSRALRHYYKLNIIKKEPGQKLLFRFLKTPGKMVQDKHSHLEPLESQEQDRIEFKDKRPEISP
# How it was run: as §1
# ELF5 = biological target: T11, ELF5 (Homo sapiens, UniProt Q9UKW6-2 1-255); conditions: protein: recombinant; tags: N-terminal GST; dsDNA, one strand shown
# T11 sequence: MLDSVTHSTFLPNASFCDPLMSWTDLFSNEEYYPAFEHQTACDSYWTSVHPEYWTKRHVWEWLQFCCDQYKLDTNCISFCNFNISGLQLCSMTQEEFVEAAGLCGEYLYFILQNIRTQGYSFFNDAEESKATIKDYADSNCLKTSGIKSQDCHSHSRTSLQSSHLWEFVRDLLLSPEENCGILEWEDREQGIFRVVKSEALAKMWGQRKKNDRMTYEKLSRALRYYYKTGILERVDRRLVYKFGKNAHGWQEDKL
# How it was run: as §1
# ETV3 = biological target: T12, ETV3 (Homo sapiens, UniProt P41162-2 1-143); conditions: protein: recombinant; tags: N-terminal GST; dsDNA, one strand shown
# T12 sequence: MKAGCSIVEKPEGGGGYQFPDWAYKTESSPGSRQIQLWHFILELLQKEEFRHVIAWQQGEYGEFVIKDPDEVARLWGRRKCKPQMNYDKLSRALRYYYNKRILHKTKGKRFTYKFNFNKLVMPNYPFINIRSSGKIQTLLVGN
# How it was run: as §1
# ETV6 = ETV6 (Homo sapiens, UniProt P41212 1-452); conditions: protein: recombinant; tags: N-terminal GST; dsDNA, one strand shown
# How it was run: as §1
# Sequence of HSF1 (Q00613 whole entry): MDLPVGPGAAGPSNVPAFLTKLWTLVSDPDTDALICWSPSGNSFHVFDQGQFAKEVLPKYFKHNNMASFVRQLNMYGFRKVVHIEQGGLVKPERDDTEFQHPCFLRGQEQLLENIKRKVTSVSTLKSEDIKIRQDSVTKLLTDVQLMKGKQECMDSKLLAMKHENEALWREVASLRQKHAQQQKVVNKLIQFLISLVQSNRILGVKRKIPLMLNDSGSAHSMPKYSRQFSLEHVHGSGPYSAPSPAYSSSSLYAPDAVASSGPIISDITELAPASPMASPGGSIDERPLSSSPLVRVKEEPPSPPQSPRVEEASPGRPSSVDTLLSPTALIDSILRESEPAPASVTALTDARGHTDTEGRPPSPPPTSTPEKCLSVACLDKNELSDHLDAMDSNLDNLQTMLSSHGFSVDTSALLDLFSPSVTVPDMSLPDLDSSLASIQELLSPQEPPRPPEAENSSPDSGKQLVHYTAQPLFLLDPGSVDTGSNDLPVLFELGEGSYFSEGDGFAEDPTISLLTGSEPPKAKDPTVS
# Sequence of ETV6 (P41212 whole entry): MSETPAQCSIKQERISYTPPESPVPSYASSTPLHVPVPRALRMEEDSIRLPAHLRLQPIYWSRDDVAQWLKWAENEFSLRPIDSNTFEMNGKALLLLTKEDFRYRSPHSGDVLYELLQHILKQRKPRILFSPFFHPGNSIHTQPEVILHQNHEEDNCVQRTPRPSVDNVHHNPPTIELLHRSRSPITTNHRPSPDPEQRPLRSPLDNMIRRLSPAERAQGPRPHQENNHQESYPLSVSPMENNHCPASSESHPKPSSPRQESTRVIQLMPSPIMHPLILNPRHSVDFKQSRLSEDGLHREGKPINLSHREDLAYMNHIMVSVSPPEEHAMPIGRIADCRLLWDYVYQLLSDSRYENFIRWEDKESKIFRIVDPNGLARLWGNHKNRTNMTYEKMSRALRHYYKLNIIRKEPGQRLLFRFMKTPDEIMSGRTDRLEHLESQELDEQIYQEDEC
# Sequence of CRX (O43186 whole entry): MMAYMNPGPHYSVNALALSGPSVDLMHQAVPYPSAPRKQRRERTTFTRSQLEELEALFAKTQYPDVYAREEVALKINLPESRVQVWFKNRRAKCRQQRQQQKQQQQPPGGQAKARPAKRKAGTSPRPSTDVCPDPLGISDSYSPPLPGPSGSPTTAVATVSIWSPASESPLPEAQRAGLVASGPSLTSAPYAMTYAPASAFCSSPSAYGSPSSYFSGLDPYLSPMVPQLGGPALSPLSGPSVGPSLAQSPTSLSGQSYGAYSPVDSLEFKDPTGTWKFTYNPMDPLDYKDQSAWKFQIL
# Sequence of ETV5 (P41161 whole entry): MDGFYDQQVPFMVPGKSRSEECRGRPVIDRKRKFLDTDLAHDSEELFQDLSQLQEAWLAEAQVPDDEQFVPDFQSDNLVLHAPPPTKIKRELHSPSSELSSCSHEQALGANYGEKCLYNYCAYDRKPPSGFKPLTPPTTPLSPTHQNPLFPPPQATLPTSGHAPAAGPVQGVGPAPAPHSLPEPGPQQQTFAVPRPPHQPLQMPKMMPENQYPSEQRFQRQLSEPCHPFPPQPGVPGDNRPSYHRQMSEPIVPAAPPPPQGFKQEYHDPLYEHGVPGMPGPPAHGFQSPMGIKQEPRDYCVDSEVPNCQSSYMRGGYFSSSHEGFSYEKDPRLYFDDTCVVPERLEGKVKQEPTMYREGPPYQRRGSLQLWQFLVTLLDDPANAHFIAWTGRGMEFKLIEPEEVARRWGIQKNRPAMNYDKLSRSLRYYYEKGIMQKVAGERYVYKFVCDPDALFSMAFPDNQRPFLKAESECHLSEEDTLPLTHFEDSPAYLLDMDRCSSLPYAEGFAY
# Sequence of ETV1 (P50549 whole entry): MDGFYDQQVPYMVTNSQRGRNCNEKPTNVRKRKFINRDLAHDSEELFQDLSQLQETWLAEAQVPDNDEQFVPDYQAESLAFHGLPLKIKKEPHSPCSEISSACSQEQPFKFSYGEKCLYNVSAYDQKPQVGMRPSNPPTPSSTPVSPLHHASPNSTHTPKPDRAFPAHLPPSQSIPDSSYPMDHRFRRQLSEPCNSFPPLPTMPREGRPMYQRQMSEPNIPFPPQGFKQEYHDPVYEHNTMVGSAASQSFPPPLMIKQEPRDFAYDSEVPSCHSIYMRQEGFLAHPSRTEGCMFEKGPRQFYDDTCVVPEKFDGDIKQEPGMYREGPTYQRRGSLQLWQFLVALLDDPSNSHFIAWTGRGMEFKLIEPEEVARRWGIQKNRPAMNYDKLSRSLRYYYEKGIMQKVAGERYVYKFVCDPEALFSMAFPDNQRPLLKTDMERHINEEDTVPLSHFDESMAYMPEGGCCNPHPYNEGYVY
# Sequence of ELF4 (Q99607 whole entry): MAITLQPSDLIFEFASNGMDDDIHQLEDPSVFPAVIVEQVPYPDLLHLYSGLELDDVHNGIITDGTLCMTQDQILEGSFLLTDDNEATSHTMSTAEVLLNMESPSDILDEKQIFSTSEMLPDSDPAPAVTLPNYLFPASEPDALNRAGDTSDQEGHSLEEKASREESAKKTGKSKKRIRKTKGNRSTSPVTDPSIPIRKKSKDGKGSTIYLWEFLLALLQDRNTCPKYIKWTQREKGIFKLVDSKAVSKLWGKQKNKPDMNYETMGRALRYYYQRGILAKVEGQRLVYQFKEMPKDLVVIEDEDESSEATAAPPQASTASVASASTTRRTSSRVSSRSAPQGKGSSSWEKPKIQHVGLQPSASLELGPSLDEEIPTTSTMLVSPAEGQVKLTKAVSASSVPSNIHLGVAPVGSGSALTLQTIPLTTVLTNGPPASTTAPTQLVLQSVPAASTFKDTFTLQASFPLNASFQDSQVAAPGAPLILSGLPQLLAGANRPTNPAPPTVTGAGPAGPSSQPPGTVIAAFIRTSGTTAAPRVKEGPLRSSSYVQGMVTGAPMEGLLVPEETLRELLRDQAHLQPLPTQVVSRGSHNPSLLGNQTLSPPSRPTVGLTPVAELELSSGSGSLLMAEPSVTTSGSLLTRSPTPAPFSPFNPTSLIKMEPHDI
sequence,measurement,setting,value
ATTGCT,binding signal,FEV,"1.22 fold enrichment (6-mer frequency, TF over GST control)"
same,binding signal,ETV5,"1.16 fold enrichment (6-mer frequency, TF over GST control)"
same,binding signal,HSF1,"1.14 fold enrichment (6-mer frequency, TF over GST control)"
same,binding signal,SPIC,"1.32 fold enrichment (6-mer frequency, TF over GST control)"
same,binding signal,ELF4,"1.19 fold enrichment (6-mer frequency, TF over GST control)"
same,binding signal,ELK4,"1.16 fold enrichment (6-mer frequency, TF over GST control)"
same,binding signal,ETV2,"1.22 fold enrichment (6-mer frequency, TF over GST control)"
same,binding signal,ELF3,"1.28 fold enrichment (6-mer frequency, TF over GST control)"
same,binding signal,CRX,"1.17 fold enrichment (6-mer frequency, TF over GST control)"
same,binding signal,ETV1,"1.27 fold enrichment (6-mer frequency, TF over GST control)"
same,binding signal,ERF,"1.15 fold enrichment (6-mer frequency, TF over GST control)"
same,binding signal,ETV3L,"1.25 fold enrichment (6-mer frequency, TF over GST control)"
same,binding signal,ETS2,"1.23 fold enrichment (6-mer frequency, TF over GST control)"
same,binding signal,SPDEF,"1.17 fold enrichment (6-mer frequency, TF over GST control)"
same,binding signal,ETV7,"1.43 fold enrichment (6-mer frequency, TF over GST control)"
same,binding signal,ELF5,"1.18 fold enrichment (6-mer frequency, TF over GST control)"
same,binding signal,ETV3,"1.11 fold enrichment (6-mer frequency, TF over GST control)"
same,binding signal,ETV6,"1.15 fold enrichment (6-mer frequency, TF over GST control)"
